Experimental data taken from PubChem BioAssay AID1508622 (National Center for Advancing Translational Sciences (NCATS), 2021).
The source made the active and inactive calls. Calls follow the shape of the dose curve; as a rule, active = well fitted activation curve with a large enough effect; inconclusive = small, poorly fitted or top-dose-only effect; inactive = no such curve, though single readings can be large or run the other way.

Assay: Confirmatory qHTS for Identification of Small Molecule Activators of Huntingtin-Antisense Promoter Activity
Conditions: HEK293 HTT-AS promoter firefly luciferase reporter, 24 h; series mostly up to 57.5 µM
In short: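 2,500 luciferase reporter HEK293 cells/well; 24 h culture; cpds up to 57.5 uM final, PTC124 50 uM ctrl; 24 h, 37C; Dual-Glo FLuc reagent, 10 min RT; lum. Norm.: vehicle 0%, zero RLU -100%.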

Potency, inactive:
Cc1ccccc1Cc1c(C)nc2c(-c3ccccc3)c(C)[nH]n2c1=O, COCCn1c2c([n+](Cc3cnccn3)c1C)C(=O)c1ccccc1C2=O, Cc1ccc(C)c(N2CCN(S(=O)(=O)c3cc(C(=O)Nc4ccccc4C(F)(F)F)ccc3F)CC2)c1, CC(C)c1ccc(Cc2cnc(NC(=O)c3ccc4c(c3)CC(c3ccccc3)OC4=O)s2)cc1 (centres undefined), Cc1oc(-c2ccc(C(=O)NCc3ccccc3F)cc2)nc1COc1ccccc1, O=S(=O)(NCCc1csc2nc(-c3ccccc3)nn12)c1ccc(Oc2ccccc2)cc1, Cc1nc(-c2ccc(S(=O)(=O)Nc3ccc(C)c(N(C)C)c3)cc2)co1, Cc1cccc(N2CCN(S(=O)(=O)c3ccc4c(c3)C(C(C)C)C(=O)N4)CC2)c1C (centres undefined), Cc1ccc(-c2nnc(Nc3ccc(F)cc3)c3ccccc23)cc1S(=O)(=O)NC(C)C, CCc1ccc(CN(Cc2ccco2)C(=O)COc2ccccc2Cl)cc1, Cc1cccc(N2CCN(C(=O)c3cccc(-n4c(C)nc5cccnc54)c3)CC2)c1C, COc1ccc(-c2noc(CSc3nnc(-c4ccccc4)n3-c3ccc(F)cc3)n2)c(OC)c1, CCOc1ccc(-n2ccnc2SCC(=O)Nc2cc(C)ccc2C)cc1, COc1ccc(Br)cc1CNC(=O)CSc1n[nH]c(-c2ccccc2)n1, O=C(COCc1cc(-c2ccc3c(c2)OCO3)on1)N1CCN(c2cccc(C(F)(F)F)c2)CC1, COc1ccc(CC(=O)Nc2ccc(-c3nc4ccccc4s3)cc2Cl)cc1OC, CCOC(=O)C1CCCN(S(=O)(=O)c2ccc3c(c2)CCCN3C(C)=O)C1 (centres undefined), O=C(Nc1cccc(Cl)c1)c1ccc(F)c(S(=O)(=O)N2CCC3(CC2)OCCO3)c1, O=C(CCc1cn(Cc2ccc(F)cc2)c2ccccc12)NC1CCCCC1, COc1ccc(-c2noc(N3CCC(C(=O)N4CCN(c5cccc(OC)c5)CC4)CC3)n2)cc1, N#Cc1ccccc1S(=O)(=O)N1CCC(Oc2ccc(-n3cnnn3)cc2)CC1, Cc1c(Cl)cccc1-n1ncc(C(=O)Nc2ccc(F)cc2F)c1C1CCN(C(=O)OC(C)(C)C)CC1, O=C(NCc1ccccc1)c1ccc(CSc2nc3cccnc3n2Cc2ccccc2)cc1, CCc1ccccc1-n1c(SCC(=O)Nc2ccc(C)cc2)nc2n[nH]c(C)c2c1=N
